According to PubChem BioAssay (Tox21):
Records with an inconclusive call do not appear. Calls of active or inactive are those of the source. Calls come from the whole dose curve; as a rule, active = well fitted cell-killing curve with a large enough effect in the repeat runs; inconclusive = weak or mixed curves; inactive = flat fitted curve, though single readings scatter.

Assay: qHTS assay to identify small molecule antagonists of the estrogen related receptor (ERR) signaling pathway from Tox21 library - cell viability counter screen (AID 1224834); note: nearly all actives have a fitted effect of over 30% in size
Details: ERR reporter cells viability, CellTiter-Fluor, 17.5 h; series mostly up to 92.4 µM; viability change, negative = cytotoxic: at the top concentration
Procedure, shortened: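 Compounds in DMSO were pinned onto ERR cells that had been incubated for 6 h, and the plates were held at 37 C for 17.5 h. CellTiter-Fluor reagent was then added and fluorescence was measured after 30 min.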
% is set by controls: 0 for no effect and ±100 for the full control effect; potency is the fitted concentration of half-maximal effect.

SMILES	viability change, negative = cytotoxic	Potency
COCC(=O)N(c1c(C)cccc1C)N1CCOC1=O	-0.18% (inactive)	
CC(=O)Nc1cc([As](=O)(O)O)ccc1O	-0.638% [at 42.5 µM] (inactive)	
CNNC	1.97% (inactive)	
CCC(Cl)[N+](=O)[O-] (configuration not stated)	1.18% (inactive)	
CCCSC(=O)Cl	-0.535% (inactive)	
CC(Cl)(Cl)[N+](=O)[O-]	-0.266% (inactive)	
Cc1ncc2n1-c1ccc(Cl)cc1C(c1ccccc1F)=NC2	0.245% [at 42.5 µM] (inactive)	
CC1=C(C(=O)O)N2C(=O)[C@@H](N)[C@H]2SC1	3.67% [at 19 µM] (inactive)	
Cc1nnc2n1-c1sc(CCC(=O)N3CCOCC3)cc1C(c1ccccc1Cl)=NC2	5.6% [at 42.5 µM] (inactive)	
CC1CCCCC1NC(=O)Nc1ccccc1 (configuration not stated)	-2.2% (inactive)	
CCCSP(=S)(OCC)Oc1ccc(Cl)cc1Cl (configuration not stated)	0.906% (inactive)	
COC(=O)c1ccccc1S(=O)(=O)NC(=O)N(C)c1nc(C)nc(OC)n1	0.748% (inactive)	
CNC(=O)N(C)c1nc2ccccc2s1	-7.52% (inactive)	
CNC(=O)Oc1ccccc1C1OCCO1	4.72% (inactive)	
CCOc1nc(C(Cl)(Cl)Cl)ns1	0.84% (inactive)	
CC(=O)[C@H]1CC[C@H]2[C@@H]3CC[C@H]4C[C@H](O)CC[C@]4(C)[C@H]3C(=O)C[C@]12C	-0.244% [at 42.5 µM] (inactive)	
O=CNC(N1CCN(C(NC=O)C(Cl)(Cl)Cl)CC1)C(Cl)(Cl)Cl (configuration not stated)	-0.957% (inactive)	
Cc1cc(C)nc(Nc2ccccc2)n1	-3.4% (inactive)	
CCCCC(=O)Cl	3.49% (inactive)	

SMILES	viability change, negative = cytotoxic	Potency
CCCCN(CCCCO)N=O	0.923% (inactive)	
COc1cccc2c1cc([N+](=O)[O-])c1c(C(=O)O)cc3c(c12)OCO3		30.6 µM (active)
C[C@]12CC[C@H]3[C@@H](CCC4=CC(=O)CC[C@@]43C)[C@@H]1CC[C@@H]2C(=O)O	5.71% [at 42.5 µM] (inactive)	
C#CCN1C(=O)COc2cc(F)c(N3C(=O)C4=C(CCCC4)C3=O)cc21	-6.1% (inactive)	
[As]#[In]	4.15% (inactive)	
N#CCBr	2.58% (inactive)	
CCC(C)n1c(=O)[nH]c(C)c(Br)c1=O (configuration not stated)	1.5% (inactive)	
CCS(=O)(=O)CCSP(=O)(OC)OC	-1.54% (inactive)	
C=C(C)CN(CC)c1c([N+](=O)[O-])cc(C(F)(F)F)cc1[N+](=O)[O-]	3.62% (inactive)	
Fc1cc(Br)ccc1CBr	0.819% [at 42.5 µM] (inactive)	
OCCSCSCCO	-0.16% (inactive)	
CCCCOC(=O)[C@@H](C)Oc1ccc(Oc2ccc(C#N)cc2F)cc1	-4.26% (inactive)	
CCC#N	2.23% (inactive)	
CCC(=O)c1ccccc1	1.14% (inactive)	
CCOC(=O)C1(c2ccccc2)CCN(CCc2ccc(N)cc2)CC1	-3.64% [at 42.5 µM] (inactive)	
CSc1ccc(C(=O)C(C)(C)N2CCOCC2)cc1	-4.79% (inactive)	
N#CCNCC#N	2.77% (inactive)	
CC(=O)CCc1ccc2c(c1)OCO2	7.34% (inactive)	
